A selection: hits, their analogues and other compounds. The true share with any hit is near 6.7%.
GDH-TPI counter: GDH-TPI coupling enzyme inhibitors, primary screen, artefact control for M. tuberculosis FBA inhibitor project, biochemical, absorbance, full deck; GDH-TPI coupled enzyme counterscreen, NADH absorbance; inhibition, % at 4.8 µM; 360,000 compounds, 1.2% hits; in the data active = inhibition above about 30%
Mtb FBA inh: Mtb FBA enzyme inhibitors, primary screen, biochemical, fluorescence, strain H37Rv. purified M. tuberculosis FBA, fluorescence read-out. inhibition, % at 1 µM. AID 588726, 2011. 360,000 compounds, 2.3% hits; in the data active = inhibition above about 27%
Target sequence (P9WQA3 whole entry, looked up): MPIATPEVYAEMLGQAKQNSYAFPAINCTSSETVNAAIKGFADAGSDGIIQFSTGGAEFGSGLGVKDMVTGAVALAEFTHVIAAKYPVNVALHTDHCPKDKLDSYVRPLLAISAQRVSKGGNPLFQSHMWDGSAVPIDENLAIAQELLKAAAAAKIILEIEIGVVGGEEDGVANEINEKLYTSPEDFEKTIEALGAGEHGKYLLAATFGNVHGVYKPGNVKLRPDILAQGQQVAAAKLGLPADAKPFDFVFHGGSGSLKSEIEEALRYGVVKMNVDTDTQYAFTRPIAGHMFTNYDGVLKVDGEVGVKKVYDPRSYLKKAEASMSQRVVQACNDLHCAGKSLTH
Anthrax LF inh2: Bacillus anthracis LF protease inhibitors, primary screen, biochemical, multiplex microsphere, MLPCN library; Lethal factor (Bacillus anthracis), P15917; multiplex microsphere protease cleavage assay; inhibition, % at 10 µM; 360,000 compounds, 0.12% hits; AID 588501, 2011
BoNT-A LC inh2: BoNT/A light chain protease inhibitors, primary screen, biochemical, flow cytometry, MLPCN library | inhibition, % at 10 µM | AID 588499, 2011 | multiplex microsphere protease substrate cleavage | 360,000 compounds, 0.17% hits | Botulinum neurotoxin type A light chain protease (Clostridium botulinum A str. ATCC 3502)
BoNT F protease: BoNT/F light chain protease inhibitors, primary screen, biochemical, flow cytometry, MLPCN library; Multiplex microsphere protease cleavage assay; inhibition, % at 10 µM; Botulinum neurotoxin type F light chain protease (Clostridium botulinum); 360,000 compounds, 0.22% hits; in the data active = inhibition above about 35%, passing the limit was not always enough; inconclusive = no clear call, values can overlap the other calls
Autofluor counter: flagged as autofluorescent in microsphere protease counterscreen; compound autofluorescence counterscreen, microsphere flow cytometry; active compounds read high; fluorescence intensity (no concentration beside the values); 360,000 compounds, 3.1% hits; AID 624483; in the data active = fluorescence intensity above about 16000; inconclusive = no clear call, values can overlap the other calls
Of the large screens only hits and unclear results are named; the others gave an inactive call. Cut-off read from the data, not from the text of the source, unless noted: active = inhibition above about 30%; inconclusive = no clear call, values can overlap the other calls; inactive = below that.

CCCCn1c(CCn2nc(C)c(Br)c2C)n[nH]c1=S	Autofluor counter 23887
C=CCOn1c(=O)c(-c2cccs2)[n+]([O-])c2ccccc21	Autofluor counter 21222
COc1ccc(-c2nc3ccccc3c(=O)n2-c2cccnc2)cc1	BoNT-A LC inh2 inconclusive, Autofluor counter 22591
Oc1ccc(-c2nc3ccccn3c2NCc2ccc3c(c2)OCO3)cc1	none
O=C(CSc1nnc(Cc2ccccc2)n1Cc1ccco1)NC12CC3CC(CC(C3)C1)C2	BoNT-A LC inh2 inconclusive, Autofluor counter 23614
COc1ccc(OC)c(NC(=O)Nc2cccc3ccccc23)c1	none
O=C1C2C3c4ccccc4C(c4ccccc43)C2C(=O)N1/N=C/c1cccc(O)c1 (stereo not drawn)	Autofluor counter 17348
CCCCCC(=O)N1C[C@H](O)[C@@H](n2cc(-c3ccc(F)cc3)nn2)C[C@@H]1c1ccccc1	none
O=c1[nH]c(N/N=C/c2ccccc2Br)nnc1-c1ccccc1	GDH-TPI counter 38.6
COc1cc(CC(=O)OCC(=O)Nc2ccc(Cl)c(S(=O)(=O)N(C)C)c2)cc(OC)c1OC	none
COc1ccccc1Oc1cc(F)nc(N)n1	BoNT-A LC inh2 inconclusive, Autofluor counter 17544
CC1CCCC(NC(=O)COC(=O)/C=C/c2ccc(F)cc2)C1C (stereo not drawn)	none
NC(=O)c1cc2nc(-c3ccco3)cc(C(F)(F)F)n2n1	none
COc1ccccc1N1CCN(C(=O)C2CCN(S(=O)(=O)N3CCOCC3)CC2)CC1	none
COc1ccccc1C(=O)N/C(=C/c1ccccc1)C(=O)NC(CCSC)C(=O)O (stereo not drawn)	none
O=C(OCC(=O)N1CCOCC1)c1ccc(Cl)nc1	Autofluor counter 22562
O=C(COC(=O)CCN1C(=O)/C(=C\C=C\c2ccccc2)SC1=S)Nc1cc(F)ccc1F	BoNT-A LC inh2 41.6
COC(=O)C1=C(C(=O)c2ccccc2)C(c2cccs2)n2nnnc2N1 (stereo not drawn)	none
CC(=O)Nc1sc(-c2ccc(Cl)cc2)nc1-c1ccccc1	none
CSc1nc(NCC(C)O)c2c3c(sc2n1)CN(C)CC3 (stereo not drawn)	Mtb FBA inh 112.9, BoNT F protease inconclusive
CCOc1ccc(-c2nnc3n2N=C(c2ccc(OC)cc2)CS3)cc1	Autofluor counter 19797
Cc1ccc(-c2c(C(=O)N/N=C/c3ccco3)nnn2-c2nonc2N)cc1	none
Nc1c(C(=O)OC2CCCCC2)c2nc3ccccc3nc2n1CC1CCCO1 (stereo not drawn)	Mtb FBA inh 149
O=C(c1ccccc1)c1nn(-c2ccccc2)c2nnc(Cc3ccccc3)c(=O)n12	Autofluor counter 17139
N#Cc1ncc(N=Cc2ccc(N(CCCl)CCCl)cc2)s1	GDH-TPI counter 52
O=C1CCCC/C1=C\Nc1ccccc1C(=O)O	Autofluor counter 19879
COc1ccc2ccccc2c1CN1CCCC(CO)C1 (stereo not drawn)	BoNT-A LC inh2 inconclusive, Autofluor counter 22577
COc1ccc(C(=O)NC(=S)NC2CCSC2=O)cc1 (stereo not drawn)	none
COc1ccc(S(=O)(=O)Oc2ccc3c(c2)O/C(=C\c2cccnc2)C3=O)cc1	BoNT-A LC inh2 inconclusive, Autofluor counter 23126
COc1ccc(-n2nc([N+](=O)[O-])c(=NCCc3ccccc3)n2O)cc1	none
Cc1nc(SCc2ccccc2)c2oc3ccccc3c2n1	BoNT F protease inconclusive
O=P(Nc1ccccc1Cl)(c1ccccc1)c1nc2c(s1)CCCC2 (stereo not drawn)	Autofluor counter 17289
COCCNC(=O)CCc1c(C)nc2nc(-c3cc(OC)cc(OC)c3)nn2c1C	none
O=C(NCCCN1CCOCC1)c1cc(-c2ccc(F)cc2)nc2ccccc12	Autofluor counter inconclusive
CSc1nc2nc(-c3ccccc3)cc(C(F)(F)F)n2n1	Mtb FBA inh 36.8
CC(=O)Nc1ccc(C(=O)N(C)c2ccccc2)cc1	none
Cc1ccc(C(=O)N2CCN(c3ccc(N4CCOCC4)nn3)CC2)cc1C	Autofluor counter inconclusive
COc1ccc(-c2ccc3c(c2)c(-c2cccs2)c(-c2cc(OC)cc(OC)c2)n3C)cc1	none
CS(=O)(=O)Nc1ccc(-c2cn3cccnc3n2)cc1	Mtb FBA inh 114.9
Cc1oc2c(c(C)cc3oc(=O)c(CC(=O)NCC(=O)NCC(=O)NCC(C)O)c(C)c32)c1C (stereo not drawn)	none
Cc1ccccc1OCC(=O)OCC(=O)NCCc1ccccc1	none
Cc1cccn2c(=O)c3cc(C(=O)NCc4cccnc4)c(=N)n(C(C)C)c3nc12	Mtb FBA inh active (no result: Anthrax LF inh2, BoNT-A LC inh2, BoNT F protease, Autofluor counter)
O=C1NC(=O)N(Cc2ccc(F)cc2)C(=O)/C1=C\c1ccc(N2CCCC2)cc1	GDH-TPI counter 33
COc1ccc(C(=O)/C=C/NCc2ccc(C)cc2)cc1	GDH-TPI counter 44
CCN(CC)C(=O)C1CCCN(C(=S)Nc2cccc3ccccc23)C1 (stereo not drawn)	none
O=C(CSc1nnnn1-c1cccc(C(=O)O)c1)NC(c1ccccc1)c1ccccc1	none
CC(C)OC(=O)c1c2c(n3ccccc13)C(=O)c1ccccc1C2=O	Anthrax LF inh2 37.6, BoNT-A LC inh2 78.9
O=C1COc2ccccc2N1Cc1ccccc1Cl	none
CN(/N=C/c1ccncc1)c1cnn(-c2ccc(F)c(Cl)c2)c(=O)c1Cl	Autofluor counter 20433
CCN(CC)C(=O)c1ccc(NC(=O)c2ccc3c(c2)NC(=O)CS3)cc1	none
COc1cc(OC)cc(C(=O)NC2CCSC2=O)c1 (stereo not drawn)	Autofluor counter 17088
Cc1ccc(S(=O)(=O)N2CCCC2C(=O)Nc2nccs2)cc1 (stereo not drawn)	none
CCOC(=O)COc1ccc(Oc2nc(C)cc(OC)n2)nn1	Autofluor counter 21448
CCCCC(=O)Nc1ccc(C(=O)Nc2ccc3c(c2)OCO3)cc1	none
O=C([O-])c1cc(-c2ccccc2)cc(-c2ccccc2)[n+]1CCc1ccc(Cl)cc1	none
COc1cc(C(=O)NCC(C)C)cc(OC)c1OC	Autofluor counter 16687
CCCNc1c(N)n(-c2ccccc2)c(=O)[nH]c1=O	BoNT-A LC inh2 inconclusive, Autofluor counter 21763
CC(C)C[C@@H](CN1CCC[C@@H]1CN1C(=O)C(=O)NC[C@@H]1Cc1ccccc1)N1C[C@H](Cc2ccc(O)cc2)N(CC2CCCCC2)C(=O)C1=O	none
Cc1cc(Br)ccc1OCC(=O)NNC(=O)Cc1ccccc1	none
CN(Cc1cnn(-c2ccccc2)c1)C(=O)c1cccc(S(=O)(=O)N(C)c2ccccc2)c1	none
CCC(=NCc1cc(OC)cc(OC)c1)c1c(O)n(C)c(=O)n(C)c1=O	BoNT-A LC inh2 inconclusive, Autofluor counter 24024
COc1nc2ccccc2c(=O)n1-c1ccc(Cl)cc1	none
CCOC(=O)c1c(O)c2ccccc2n(C)c1=O	none

High-throughput results (PubChem)
